# Data as given in PubChem BioAssay AID2546 (National Center for Advancing Translational Sciences (NCATS), 2010).
# Hit rate of the full screen: of about 310,000 compounds, about 11,000 (3.5%) were called active. Inconclusive results (about 8%) are left out. Calls follow the shape of the dose curve; as a rule, active = well fitted inhibition curve with a large enough effect; inconclusive = small, poorly fitted or top-dose-only effect, or effect the other way; inactive = flat fitted curve, though single readings scatter. Only a selection was taken, and actives are over-represented in it overall.
# Assay: VP16 counterscreen qHTS for inhibitors of ROR gamma transcriptional activity;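 also: Gal4-VP16 expression switched on by copper sulfate through the metallothionein promoter; nearly all actives have a fitted effect of over 50% in size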
# Details: Drosophila S2 Gal4-VP16 UAS-luciferase, luminescence, 20 h; series mostly up to 53.6 µM; activity, negative = inhibition: at the top concentration
# % is scaled to controls: 0 for no effect and ±100 for the full control effect; potency is read from the fitted curve at half-maximal effect.
Compound,Potency,"activity, negative = inhibition"
N#CC1(NC(=O)COC(=O)CCN=C2NS(=O)(=O)c3ccccc32)CCCCC1,,-10% (inactive)
COc1cccc(N(CC(=O)NC2CCCCCC2)S(=O)(=O)c2ccccc2)c1,,-3.26% (inactive)
Cn1cnc2c1c(=O)n(Cc1ccccc1C#N)c(=O)n2C,,-8.7% (inactive)
O=C(Nc1cccc(NC(=O)c2ccc(Br)cc2)c1)c1ccccc1,,-10.1% (inactive)
CN(C)CCn1c(=S)[nH]c2ccc(Cl)cc2c1=O,,-3.83% (inactive)
Clc1ccc(-c2cc(-c3ccccn3)on2)c(Cl)c1,7.08 µM (active),
Nc1nonc1-n1nnc(C(=O)N/N=C/c2cc(Br)ccc2O)c1CSC1=NCCS1,4.47 µM (active),
COc1ccc(CNC(=O)c2cc(=O)c3c(C)cc(C)cc3o2)cc1,,3.05% (inactive)
COc1ccc(CS(=O)/C(Cl)=C(/Cl)C(=O)Nc2ccc(OC)nc2)cc1 (stereo not drawn),3.98 µM (active),
Brc1ccc(-c2noc(-c3ccccc3)n2)o1,,-15.6% (inactive)
COC(=O)c1ccc(COc2ccc(/C=C/C(=O)c3ccc(OC)c(CSCC(=O)O)c3)cc2OC)cc1,,-12.2% (inactive)
CCOC(=O)c1ccc(NC2Nc3cc(C)nn3S2)cc1 (stereo not drawn),,-6.13% (inactive)
COCCNC(=O)COc1ccc(N(C)S(=O)(=O)c2ccc3ccccc3c2)cc1,,-5.22% (inactive)
COC(=O)c1cc(S(=O)(=O)Nc2ccc(C)c(F)c2)c[nH]1,,6.68% (inactive)
Cc1[nH]c(C)c(S(=O)(=O)N2CCN(c3cccc(C(F)(F)F)c3)CC2)c1C(=O)N1CCCC1,,2.52% (inactive)
CC(=O)NCC(O)c1ccc([N+](=O)[O-])cc1 (stereo not drawn),,-6.49% (inactive)
COc1ccc(Nc2ncnc3ccc(OC)cc23)cc1,,-2.23% (inactive)
CS(=O)(=O)c1ccc2nc(NC(=O)c3ccc(N4CCCC4=O)cc3)sc2c1,,-7.58% (inactive)
Cc1ccc(S(=O)(=O)N(C)CC(=O)NCCc2c[nH]c3ccccc23)cc1,,8.19% (inactive)
COc1ccc(C2c3[nH]c4ccccc4c3C[C@H]3C(=O)N(CC(C)C)CC(=O)N23)c(OC)c1 (stereo partly drawn),,-0.271% (inactive)
Brc1ccccc1C1N=C(c2ccccc2)NO1 (stereo not drawn),,-7.34% (inactive)
Cc1cccc(/C(N)=N/OC(=O)c2ccccc2Cl)c1,5.01 µM (active),
O=c1[nH]c2cccnc2n1-c1ccc([N+](=O)[O-])cc1,,-8.8% (inactive)
CC(=O)NCCc1nc2cc(NC(=O)c3ccccc3)ccc2n1C,,-4.52% (inactive)
O=C(Cn1cnc2ccccc21)Nc1ccccc1-c1ccccc1,,-5.47% (inactive)
COc1ccc2nc(Nc3nc4ccc(NC(C)=O)cc4s3)sc2c1,7.08 µM (active),

Compound,Potency,"activity, negative = inhibition"
Cc1cc(NC(=O)CCC(=O)N(Cc2ccccc2)C(C(=O)NC2CCCC2)c2ccc(C)o2)no1 (stereo not drawn),,-2.38% (inactive)
O=C(NCCc1ccccc1)c1ccc(OCCOc2ccccc2)cc1,,-8.05% (inactive)
COc1ccc(-c2[nH]ncc2/C=N/NC(=O)c2cc(Br)ccc2O)c(OC)c1,0.891 µM (active),
CCc1ccc(-c2nc(SCC(=O)NC3CCCC3)n[nH]2)cc1,14.1 µM (active),
CCOC(=O)N1CCN(S(=O)(=O)c2ccc(Br)cc2)CC1,,2.58% (inactive)
Cc1ccccc1N1CCN(C2CCCN(C(=O)c3cn4c(C)cccc4n3)C2)CC1 (stereo not drawn),,2.74% (inactive)
Cc1ccc(Cn2ccc(NC(=O)c3cc(C(C)C)on3)n2)cc1,,10% (inactive)
COCc1ccc(C(=O)NC2CC(C)(C)Cc3c2cnn3-c2ccc(C)cc2)o1 (stereo not drawn),,-21.6% (inactive)
Cc1cc(C(=O)CSc2nc(N)cc(=O)[nH]2)c(C)n1CCc1ccc(Cl)cc1,,-18.2% (inactive)
O=C(O)c1ccc(/C=N/Nc2nc(N3CCCCC3)nc(N3CCCCC3)n2)cc1,,-5.92% (inactive)
CCC(=O)NCCc1nc2ccccc2n1CC,,-3.17% (inactive)
COC(=O)c1ccc(COC(=O)c2cnc(Cl)c(Cl)c2)cc1,,-4.39% (inactive)
O=C(Nc1ccn(Cc2ccccc2)n1)c1cccc(F)c1,,-24.1% (inactive)
Cn1c(CO)cnc1SCc1ccccc1,,1.65% (inactive)
COc1ccc(NC(=O)C2COc3ccccc3O2)cc1 (stereo not drawn),,-10.7% (inactive)
CCN1C(=S)N[C@@H](c2cccc(C(F)(F)F)c2)C(C(=O)OC)=C1C,,-28.2% (inactive)
Cc1ccc(NC(=S)NCc2ccccc2Cl)c(C)c1,5.01 µM (active),
CC(C)C[C@H]1CN=C(Nc2ccccc2)N1CC1CCCCC1,,7.18% (inactive)
COc1cc(CNCc2ccc3c(c2)OCO3)c([N+](=O)[O-])cc1OC,,11.9% (inactive)
CCc1ccc(-c2cc3c(=O)n(CC(=O)NCCCN4CCN(Cc5ccccc5)CC4)nc(C)n3n2)cc1,,-6.24% (inactive)
COc1ccccc1NC(=S)N1CCN(c2ccc(F)cc2)CC1,,-3.46% (inactive)
COc1ccc(NC(=O)c2cccc3c2C(=O)N(CC2CCCO2)C3)cc1OC (stereo not drawn),,5.55% (inactive)
CC(C)Oc1ccc(CCc2n[nH]c(=S)n2Cc2ccccc2)cc1,15.8 µM (active),
CC(C)(C)c1ccc(SCCc2ccncc2)cc1,17.8 µM (active),
CCOc1ccc(CN2CCN(Cc3ccc4cc(F)ccc4n3)CC2CCO)cc1 (stereo not drawn),,-6.33% (inactive)
Nc1cc(N)nc(SCc2cccc(F)c2)n1,,12.2% (inactive)

Compound,Potency,"activity, negative = inhibition"
COc1ccc(CN2CCNC(=O)C2CC(=O)NCc2cn[nH]c2-c2ccccc2)c(F)c1 (stereo not drawn),,-5.29% (inactive)
CCCCc1nc2cc(C(=O)N3CCCCC3CCO)ccc2o1 (stereo not drawn),,-3.46% (inactive)
COc1cccc(CNC(=O)C2CCCN(c3ncnc4c3nc3n4CCCCC3)C2)c1 (stereo not drawn),,-0.486% (inactive)
O=C(Nc1ccc(S(=O)(=O)N2CCOCC2)cc1)c1ccc2ncsc2c1,,0.439% (inactive)
CCCCNC(=O)CCn1c(=S)[nH]c2cc3c(cc2c1=O)OCO3,,-11.1% (inactive)
CC(C)c1nc(SCC(=O)Nc2cccc(C(=O)O)c2)c2c3c(sc2n1)CCCC3,,13% (inactive)
COc1cc([C@H](Cc2ccccc2)NC(C)=O)oc(=O)c1,11.2 µM (active),
COc1ccc(-n2c(=S)[nH]c3sc4c(c3c2=O)CCc2ccccc2-4)cc1,0.251 µM (active),
C/C(=N\NC(=O)c1ccoc1C)c1ccccc1O,0.708 µM (active),
Cc1cccc2c1cnn2C(=O)CCC(=O)NC1CCCCC1,,3.24% (inactive)
CC/C(C)=N/Nc1nc2sc3c(c2c(=O)[nH]1)CC(C)(C)OC3,,-5.75% (inactive)
Cc1ccc(NC(=O)CCC(=O)c2ccc(Br)cc2)cc1,,-7.45% (inactive)
Cc1cccc(NC(=O)Nc2nnc(-c3ccccc3)o2)c1,,7.84% (inactive)
Cc1cccc(Nc2nc(-c3ccccc3)cs2)n1,17.8 µM (active),
CC(C)c1ccc(NC(=S)NC2CC3C=CC2C3)cc1 (stereo not drawn),11.2 µM (active),
Cc1cccc(NC(=S)NCCc2ccc(Cl)cc2)c1C,7.08 µM (active),
NS(=O)(=O)c1ccc(CCNC(=S)Nc2ccc(S(N)(=O)=O)cc2)cc1,,-15.7% (inactive)
COc1ccc(N2C(=O)CNC2=S)cc1,,-1.96% (inactive)
C/C(=C\C(=O)c1ccc(Br)cc1)N1CCCCC1,,1.38% (inactive)
Cc1nn(Cc2ccc(C(=O)N3N=C(C(F)F)CC3(O)C(F)F)cc2)c(C)c1[N+](=O)[O-] (stereo not drawn),10 µM (active),
Cn1nccc1CNC(=O)c1ccnn1C,,-7.45% (inactive)
Cc1nc2ccc(C(=O)N/N=C/c3ccc(O)cc3)cc2[nH]1,,1.9% (inactive)
COc1ccc(CNS(=O)(=O)c2ccc(-c3cnc(C4CC4)o3)cc2)cc1,,-15.3% (inactive)
CC(NC(=S)Nc1ccc(S(N)(=O)=O)cc1)c1ccc2c(c1)OCO2 (stereo not drawn),,-0.45% (inactive)
CCOC(=O)CSc1nc2sc3c(c2c(=O)[nH]1)CC(C)(C)OC3,,-4.44% (inactive)
Cc1c(NC(=S)NCc2ccc(F)cc2)cccc1[N+](=O)[O-],15.8 µM (active),

Compound,Potency,"activity, negative = inhibition"
Cc1cccc(N2CCN(C(=O)CN(C)S(=O)(=O)c3ccc4c(c3)CCC(=O)N4)CC2)c1C,,-6.16% (inactive)
O=S(=O)(NCc1ccccn1)c1ccc(F)cc1,,8.94% (inactive)
COc1ccc(OC)c(C(C)NC(=S)Nc2ccc(S(=O)(=O)Nc3ncccn3)cc2)c1 (stereo not drawn),,10.8% (inactive)
Cc1ccc(S(=O)(=O)c2nnn3c2nc(N2CCN(c4ccccn4)CC2)c2ccccc23)cc1,,3.9% (inactive)
Fc1ccc(Br)cc1/C=N/n1cnnc1,,-6.06% (inactive)
COc1cc2ccccc2cc1C(=O)Nc1ccccc1C,,12.7% (inactive)
Cc1c(C)c2c(OCC(=O)NCCCO)cc3c(c2oc1=O)CCC(C)(C)O3,,4.21% (inactive)
COc1ccc(Nc2nc(=O)[nH]nc2C)cc1,,-2.41% (inactive)
COc1ccccc1NC(=O)/C=C/C(N)=O,4.47 µM (active),
COc1ccc(S(=O)(=O)NCCc2cc3ccc(C)c(C)c3[nH]c2=O)cc1,,6.83% (inactive)
COc1ccc(C(=O)NC2CCCc3c2cnn3-c2cccc(C)c2C)c(OC)n1 (stereo not drawn),12.6 µM (active),
CNc1nc(-c2ccccc2OC)nc2ccccc12,,-16.4% (inactive)
Cc1ccc(Nc2nc(N)nc(CSc3nnc(C)s3)n2)cc1,,5.43% (inactive)
O=C(c1cc(C(=O)N2CCN(c3ccc(F)cc3)CC2)cc([N+](=O)[O-])c1)N1CCN(c2ccc(F)cc2)CC1,,-15.2% (inactive)
Cc1cccc(C(=O)N2CCCC(Nc3ccc(C(C)C)cc3)C2)n1 (stereo not drawn),,-6.89% (inactive)
COc1ccccc1C(=O)NNC(=O)CCN1C(=O)/C(=C\c2ccccc2)SC1=S,,-9.43% (inactive)
COCCN(CCOC)S(=O)(=O)c1ccc(/C(O)=C(\C#N)c2nc3ccccc3[nH]2)cc1,,25.6% (inactive)
CN(Cc1ccccc1)C(=O)C1CCCN(c2ncnc3c2nc2n3CCCCC2)C1 (stereo not drawn),,3.49% (inactive)
COc1cccc(CNc2nc(C(F)(F)F)nc3ccccc23)c1,,-10.5% (inactive)
C=CCn1c(=O)c(C(=O)NCc2ccc3c(c2)OCO3)c(O)c2ccccc21,,-4.31% (inactive)
COC(=O)CNC(=O)c1ccc(OC2CCN(C(=O)C3CC3)CC2)cc1,,3.08% (inactive)
COc1ccc(/C=N/NC(=O)Nc2ccc3nsnc3c2)c(OC)c1,,-18.8% (inactive)
Cc1cc(N/C=C\C(=O)c2ccc(Cl)c(Cl)c2)no1,,-4.5% (inactive)
Cc1nnnn1/C(=C\c1ccccc1)C(=O)OCC(=O)N1CC2(C)CC1CC(C)(C)C2 (stereo not drawn),10 µM (active),
S=C(NNC(=S)NC1CC2C=CC1C2)NC1CC2C=CC1C2 (stereo not drawn),,4.85% (inactive)
